Assay [1] is described as follows: NCI Yeast Anticancer Drug Screen. Data for the rad50 strain (AID 155).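 Also: 0% = growth of vehicle-only cultures of the same strain.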 The settings on record: S. cerevisiae rad50 strain growth inhibition, stronger effect = higher value. A digest of the protocol: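 Vehicle-treated cultures provide the reference for the growth inhibition reported for compound-exposed, repair-deficient yeast.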
Assay [2] is described as follows: NCI Yeast Anticancer Drug Screen. Data for the mec2-1 strain (AID 157). The settings on record: S. cerevisiae mec2-1 strain, stronger effect = higher value. The procedure, abridged:
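Strain: mec2-1 (DNA repair/cell cycle alteration). Compound exposure, then growth measured; inhibition expressed relative to vehicle.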

A short description of assay [3]: NCI Yeast Anticancer Drug Screen. Data for the sgs1 mgt1 strain (AID 161).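 Also: 0% = growth of cultures given vehicle only.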 Conditions: S. cerevisiae sgs1 mgt1 strain, stronger effect = higher value. A digest of the protocol:
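Genetically altered yeast, compound exposure, growth inhibition relative to vehicle.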

Assay [4] can be described thus: NCI Yeast Anticancer Drug Screen. Data for the cln2 rad14 strain (AID 165).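 Also: 0% = growth equal to vehicle treated cultures.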 Conditions: S. cerevisiae cln2 rad14 strain, stronger effect = higher value. The procedure, abridged: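 Compounds are applied to the cln2 rad14 yeast strain, and growth is then compared with that of vehicle-treated cultures to give inhibition.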
Assay [5] is described as follows: NCI Yeast Anticancer Drug Screen. Data for the bub3 strain (AID 167). Conditions: S. cerevisiae bub3 mutant strain, stronger effect = higher value. The procedure, abridged:
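Mutant yeast screening strain plus compound; vehicle-treated cultures serve as the 0% inhibition reference.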

Assay [6] is described as follows: NCI Yeast Anticancer Drug Screen. Data for the mlh1 rad18 strain (AID 175). Conditions: S. cerevisiae mlh1 rad18 strain growth inhibition, stronger effect = higher value. A digest of the protocol: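 Read-out is yeast growth inhibition, calculated against vehicle-only controls. The compound was applied to a strain engineered with DNA damage repair alterations.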
The mark [7] stands for this setting: at 5.0 µM (retest, dose inferred, filed as 0.5).
[8] abbreviates: at 50.0 µM (retest, dose inferred, filed as 5.0).

The structures appear in SMILES notation. About 79,000 compounds went through this panel and 15% of them were active in at least one assay; those are over-represented in the sample as a whole. A number with no mark means an inactive call. The source made the active and inactive calls. Rule as the data show it: active = growth inhibition above about 70%; inactive = the rest.

In the case of `O=C1Sc2sc(=S)sc2SC1c1ccccc1` (centres undefined), the growth inhibition is -4% in assay [1] (setting [7]); 87% (active) in assay [1] (setting [8]); 40.5% in assay [1] (at 50.0 µM); -1% in assay [2] (setting [7]); 91% (active) in assay [2] (setting [8]); 36.5% in assay [2] (at 50.0 µM). Besides, the growth inhibition is 5% in assay [3] (setting [7]); 98% (active) in assay [3] (setting [8]); 82.2% (active) in assay [3] (at 50.0 µM); -1% in assay [4] (setting [7]); 79% (active) in assay [4] (setting [8]); 58.1% in assay [4] (at 50.0 µM). For the same compound, the growth inhibition in assay [5] (setting [7]) was -4%; in assay [5] (setting [8]), 95% (active); in assay [5] (at 50.0 µM), 32.6%; in assay [6] (setting [7]) it was 2%; in assay [6] (setting [8]), 97% (active); in assay [6] (at 50.0 µM), 90.5% (active).

On to `O=C(O)/C(=C/c1c(O)ccc2ccccc12)c1csc(-c2nc(/C(=C\c3c(O)ccc4ccccc34)C(=O)O)cs2)n1`, for which the growth inhibition in assay [1] (setting [7]) was 74% (active); in assay [1] (setting [8]), 74% (active); in assay [1] (at 50.0 µM) it was 89.6% (active); in assay [2] (setting [7]), 48%; in assay [2] (setting [8]), 48%; in assay [2] (at 50.0 µM), 92% (active). Further, the growth inhibition was 74% (active) in assay [3] (setting [7]); 74% (active) in assay [3] (setting [8]); 92% (active) in assay [3] (at 50.0 µM); 46% in assay [4] (setting [7]); 46% in assay [4] (setting [8]); 90% (active) in assay [4] (at 50.0 µM). Besides, the growth inhibition in assay [5] (setting [7]) is 49%; in assay [5] (setting [8]), 49%; in assay [5] (at 50.0 µM) it was 90.2% (active); in assay [6] (setting [7]), 68%; in assay [6] (setting [8]) it was 68%; in assay [6] (at 50.0 µM) it was 88% (active).

Turning to `CCOC(=O)/C=C(\C)OCC`, the growth inhibition in assay [1] (setting [7]) is -5%; in assay [1] (setting [8]) it was 25%; in assay [1] (at 50.0 µM) it was 16.3%; in assay [2] (setting [7]), -3%; in assay [2] (setting [8]), 2%; in assay [2] (at 50.0 µM), 6.1%. Besides, the growth inhibition was -4% in assay [3] (setting [7]); 3% in assay [3] (setting [8]); 7.25% in assay [3] (at 50.0 µM); -1% in assay [4] (setting [7]); 4% in assay [4] (setting [8]); 76% (active) in assay [4] (at 50.0 µM). The growth inhibition is -5% in assay [5] (setting [7]); -4% in assay [5] (setting [8]); 38.9% in assay [5] (at 50.0 µM); -5% in assay [6] (setting [7]); 7% in assay [6] (setting [8]); 10.4% in assay [6] (at 50.0 µM).

As to `O=C(O)Cc1ccccc1CCc1ccccc1Cl`, the growth inhibition in assay [1] (setting [7]) was -26%; in assay [1] (setting [8]), 74% (active); in assay [1] (at 50.0 µM) it was 85.2% (active); in assay [2] (setting [7]), -11%; in assay [2] (setting [8]), 72% (active); in assay [2] (at 50.0 µM) it was 82.5% (active). In addition, the growth inhibition is -19% in assay [3] (setting [7]); 71% (active) in assay [3] (setting [8]); 83.5% (active) in assay [3] (at 50.0 µM); -2% in assay [4] (setting [7]); 74% (active) in assay [4] (setting [8]); 87.1% (active) in assay [4] (at 50.0 µM). The growth inhibition in assay [5] (setting [7]) was 2%; in assay [5] (setting [8]) it was 83% (active); in assay [5] (at 50.0 µM), 77.1% (active); in assay [6] (setting [7]) it was -19%; in assay [6] (setting [8]), 83% (active); in assay [6] (at 50.0 µM), 81.3% (active).

In the case of `CC(=O)[O-].CC(=O)[O-].CC(=O)[O-].CC(=O)[O-].Cn1c(=O)c2[nH]cnc2n(C)c1=O.Cn1c(=O)c2[nH]cnc2n(C)c1=O.[Rh+2].[Rh+2]`, the growth inhibition was 3% in assay [1] (setting [7]); 20% in assay [1] (setting [8]); 43.3% in assay [1] (at 50.0 µM); 12% in assay [2] (setting [7]); 23% in assay [2] (setting [8]); 27.6% in assay [2] (at 50.0 µM). Also, the growth inhibition in assay [3] (setting [7]) is 12%; in assay [3] (setting [8]) it was 13%; in assay [3] (at 50.0 µM), -39.7%; in assay [4] (setting [7]), 9%; in assay [4] (setting [8]) it was 9%; in assay [4] (at 50.0 µM), -5.35%. Further, the growth inhibition in assay [5] (setting [7]) is 11%; in assay [5] (setting [8]), 19%; in assay [5] (at 50.0 µM), -29.4%; in assay [6] (setting [7]), 48%; in assay [6] (setting [8]), 62%; in assay [6] (at 50.0 µM) it was 23.1%.

Regarding `Cc1[nH]c2ccccc2c1C(c1ccccc1)c1c(C)[nH]c2ccccc12`, the growth inhibition in assay [1] (setting [7]) is 2%; in assay [1] (setting [8]), 92% (active); in assay [1] (at 50.0 µM) it was 71.6% (active); in assay [2] (setting [7]) it was 1%; in assay [2] (setting [8]), 98% (active); in assay [2] (at 50.0 µM), 83% (active). The growth inhibition in assay [3] (setting [7]) was 10%; in assay [3] (setting [8]), 97% (active); in assay [3] (at 50.0 µM), 87.2% (active); in assay [4] (setting [7]), 0%; in assay [4] (setting [8]), 97% (active); in assay [4] (at 50.0 µM), 81% (active). Moreover, the growth inhibition in assay [5] (setting [7]) is -1%; in assay [5] (setting [8]) it was 97% (active); in assay [5] (at 50.0 µM), 83.5% (active); in assay [6] (setting [7]) it was 20%; in assay [6] (setting [8]), 97% (active); in assay [6] (at 50.0 µM) it was 94.7% (active).

Regarding `CC(=O)O[C@]1(C(C)=O)CC[C@H]2[C@@H]3C[C@H](C)C4=CC(=O)NCC[C@]4(C)[C@H]3CC[C@@]21C`, the growth inhibition in assay [1] (setting [7]) is 0%; in assay [1] (setting [8]) it was 87% (active); in assay [1] (at 50.0 µM), 93.2% (active); in assay [2] (setting [7]), 20%; in assay [2] (setting [8]), 91% (active); in assay [2] (at 50.0 µM), 94.6% (active). The growth inhibition in assay [3] (setting [7]) is -20%; in assay [3] (setting [8]), 90% (active); in assay [3] (at 50.0 µM) it was 88% (active); in assay [4] (setting [7]), 6%; in assay [4] (setting [8]), 81% (active); in assay [4] (at 50.0 µM), 90.1% (active). Moreover, the growth inhibition in assay [5] (setting [7]) is 14%; in assay [5] (setting [8]) it was 92% (active); in assay [5] (at 50.0 µM), 92% (active); in assay [6] (setting [7]) it was 6%; in assay [6] (setting [8]), 90% (active); in assay [6] (at 50.0 µM) it was 94.5% (active).

For `O=C(CCSCCC(=O)NNc1ccccc1)NNc1ccccc1`, the growth inhibition in assay [1] (setting [7]) is 4%; in assay [1] (setting [8]), 32%; in assay [1] (at 50.0 µM), 24.4%; in assay [2] (setting [7]), -1%; in assay [2] (setting [8]), 28%; in assay [2] (at 50.0 µM) it was 3.5%. The growth inhibition was 4% in assay [3] (setting [7]); 37% in assay [3] (setting [8]); 20.4% in assay [3] (at 50.0 µM); 6% in assay [4] (setting [7]); 23% in assay [4] (setting [8]); 23.4% in assay [4] (at 50.0 µM). Besides, the growth inhibition in assay [5] (setting [7]) was 7%; in assay [5] (setting [8]) it was 44%; in assay [5] (at 50.0 µM), -14.7%; in assay [6] (setting [7]), 15%; in assay [6] (setting [8]) it was 58%; in assay [6] (at 50.0 µM) it was 35.9%.

(Values after PubChem BioAssay (NCI).)
